Screening data deposited in PubChem by The Scripps Research Institute Molecular Screening Center.
hgDAF-12 ag: agonists of H. glycines DAF-12 nuclear receptor; HEK293 GAL4-hgDAF12 UAS-luciferase reporter, agonist luminescence; normalized to butyrate control; activation, % at 6.8 µM; hit rate 1.8% among 370,000; AID 687014;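 active means activation above a cutoff set at the mean of all screened compounds plus 3 SD, cut at about 10% in these data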
SMARCA2 act: increases SMARCA2 function in MMTV reporter cells. MG213 cells, MMTV-luciferase reporter, dexamethasone, overnight. activation, % at 9.1 µM. hit rate 1% among 370,000. AID 652017; in the data active means activation above about 7.8%
hcDAF12 agonist: activates DAF-12 receptor from parasite H. contortus; activation, % at 6.8 µM; hit rate 1.4% among 370,000; HEK293 hcDAF-12 lit1-tk-luc reporter, luminescence; 0% DMSO, 100% Δ7-dafachronic acid;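 active means activation above the mean of all tested compounds plus 3 SD, cut at about 5.5% in these data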
ssDAF12 agonist: S. stercoralis DAF-12 activation, primary screen; HEK293 ssDAF-12/GRIP1 lit1-tk-luc reporter, luminescence; % of 3 µM dafachronic acid response; activation, % at 6.8 µM; hit rate 1% among 370,000; AID 652126;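 active means activation above the mean over all tested compounds plus 3 SD, cut at about 0.9% in these data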
DAX1 inh-1: inhibits human nuclear receptor DAX1; P51843; HEK293 Gal4-DAX1 luciferase reporter, luminescence; inhibition, % at 6.75 µM; hit rate 0.99% among 340,000; AID 504766;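 active means inhibition above the mean over all tested compounds plus 3 SD, cut at about 4.2% in these data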;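 further: inhibition shows as a rise in luminescence from relieved DAX1 repression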
Target sequence (P51843 207-470 limits assumed): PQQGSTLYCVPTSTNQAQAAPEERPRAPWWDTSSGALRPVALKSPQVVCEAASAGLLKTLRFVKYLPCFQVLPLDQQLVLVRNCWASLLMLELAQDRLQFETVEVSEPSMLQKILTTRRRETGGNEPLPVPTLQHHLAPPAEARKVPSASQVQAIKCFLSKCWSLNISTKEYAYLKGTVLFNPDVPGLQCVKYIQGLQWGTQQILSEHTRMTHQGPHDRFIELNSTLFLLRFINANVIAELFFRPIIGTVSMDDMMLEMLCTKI
DAX1 inh-2: blocks DAX1 repression of SF-1 activated StAR promoter. hit rate 1.1% among 370,000. HEK293T StAR-luciferase reporter, SF-1/DAX-1 repression relief. inhibition, % at 6.8 µM;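 active means inhibition above the mean over all tested compounds plus 3 SD, cut at about 3.6% in these data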;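 further: higher inhibition means more luminescence from relief of DAX-1 repression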
DAX1 conf: confirmation of human DAX1 (NR0B1) inhibitors; hit rate 87% among 2,400; HEK293T StAR-promoter luciferase reporter, SF-1/DAX-1 repression; inhibition, % at 6.8 µM; shares compounds with DAX1 inh-2;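 active means inhibition above the average of every tested compound plus 3 SD, cut at about 3.8% in these data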;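 further: active compounds raise luminescence by relieving repression of the StAR reporter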
SF1 AF2mut Luc: counter-screen for DAX1 inhibitors: nonselective inhibitors with SF-1 AF2 mutant; shares compounds with DAX1 inh-2; HEK293 StAR-luciferase, luminescence; inhibition, % at 6.8 µM; hit rate 78% among 2,400; AID 652136;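 active means inhibition above the mean of all tested compounds plus 3 SD, cut at about 3% in these data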
LXR ag: activates human LXR-beta, counter-screen for hcDAF-12 agonists; shares compounds with hcDAF12 agonist; HEK293 Gal4-LXR tk-luc reporter, luminescence, 24 h; normalized: DMSO 0%, positive control 100%; activation, % at 6.8 µM; 3,400 tested, under 10 active; AID 743027;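 active means mean percent activation of the reporter above a cutoff set as the average over tested compounds plus their standard deviation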
Target sequence (P55055 whole entry, looked up, the tested form may be a part): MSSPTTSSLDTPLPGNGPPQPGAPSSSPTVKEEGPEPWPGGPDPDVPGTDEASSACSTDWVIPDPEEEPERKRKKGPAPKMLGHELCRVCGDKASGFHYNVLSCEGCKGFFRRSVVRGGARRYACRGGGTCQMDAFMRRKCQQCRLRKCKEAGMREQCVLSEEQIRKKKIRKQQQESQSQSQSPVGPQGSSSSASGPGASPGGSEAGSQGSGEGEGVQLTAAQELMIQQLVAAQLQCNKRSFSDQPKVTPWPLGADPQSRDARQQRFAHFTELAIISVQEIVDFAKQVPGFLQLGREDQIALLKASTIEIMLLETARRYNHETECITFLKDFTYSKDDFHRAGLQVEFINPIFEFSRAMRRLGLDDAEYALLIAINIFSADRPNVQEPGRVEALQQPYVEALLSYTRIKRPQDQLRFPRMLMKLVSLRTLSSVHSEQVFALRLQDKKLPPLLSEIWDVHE
hcDAF12 conf: confirmation of H. contortus DAF-12 agonists; shares compounds with hcDAF12 agonist; HEK293 hcDAF-12 lit1-tk-luc reporter, luminescence; % of Δ7-dafachronic acid response; activation, % at 6.8 µM; hit rate 61% among 3,400; AID 743032;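 active means mean activation across triplicate tests above the threshold derived from the earlier primary screen, cut at about 5.5% in these data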
hgDAF12 conf: confirmation of H. glycines DAF-12 agonists | shares compounds with hgDAF-12 ag | HEK293 GAL4-hgDAF12 luciferase reporter, agonist mode; percent of butyrate response | activation, % at 6.8 µM | hit rate 80% among 3,300;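 active means mean activation over triplicate wells above the hit cutoff derived from the earlier primary screen, cut at about 11% in these data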
LXR ag 2: activates human LXR-beta, counter-screen for DAF-12 agonists | shares compounds with hgDAF-12 ag | HEK293 Gal4-LXR luciferase reporter, 24 h | activation, % at 6.8 µM | 3,300 tested, under 10 active | AID 743051;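 active means mean activation of the triplicate above a set limit carried over from the primary screen, none filed active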
Hits are given with their value. Rows were chosen to be rich in hits. Some 4.8% of all compounds tested hit in one or more screens of this group.

What do the screens show for `C=CCOc1ccc(/C=C2/C(=N)N3N=C(CC(=O)N4CCCC4)SC3=NC2=O)cc1OC`?
hgDAF-12 ag: inactive; SMARCA2 act: inactive; hcDAF12 agonist: inactive; ssDAF12 agonist: inactive; DAX1 inh-1: inactive; DAX1 inh-2: inactive

What do the screens show for `Cc1nnc(SCC(=O)NCC(=O)Nc2ccc(F)c(F)c2F)n1N`?
hgDAF-12 ag: inactive; SMARCA2 act: inactive; hcDAF12 agonist: inactive; ssDAF12 agonist: inactive; DAX1 inh-1: inactive; DAX1 inh-2: inactive

What do the screens show for `Cc1cc(C(=O)CSc2cccc[n+]2[O-])c(C)n1-c1ccccc1`?
hgDAF-12 ag: 16; SMARCA2 act: inactive; hcDAF12 agonist: 7.5; ssDAF12 agonist: inactive; DAX1 inh-1: inactive; DAX1 inh-2: 8.1; DAX1 conf: 17; SF1 AF2mut Luc: 7.8; LXR ag: inactive; hcDAF12 conf: 7.2; hgDAF12 conf: 13; LXR ag 2: inactive

How did COc1cc(NC(=O)/C=C/c2ccccc2[N+](=O)[O-])cc(OC)c1 do in these assays?
hgDAF-12 ag: inactive; SMARCA2 act: inactive; hcDAF12 agonist: inactive; ssDAF12 agonist: inactive; DAX1 inh-1: inactive; DAX1 inh-2: inactive

Results for N#C/C(=C/c1ccc(Oc2ccc([N+](=O)[O-])cn2)cc1)C(=O)N1CCOCC1 ?
hgDAF-12 ag: inactive; SMARCA2 act: inactive; hcDAF12 agonist: inactive; ssDAF12 agonist: inactive; DAX1 inh-1: inactive; DAX1 inh-2: inactive

What do the screens show for `CC(=O)NC12CC3CC(C1)CC(C(=O)OCC(=O)c1cc(C)n(C)c1C)(C3)C2`?
hgDAF-12 ag: 16.4; SMARCA2 act: inactive; hcDAF12 agonist: 6.7; ssDAF12 agonist: inactive; DAX1 inh-1: inactive; DAX1 inh-2: 9.8; DAX1 conf: 11.4; SF1 AF2mut Luc: 7.1; LXR ag: inactive; hcDAF12 conf: 6.2; hgDAF12 conf: 13.6; LXR ag 2: inactive

How did CCc1nc(N2CCN(C(C)=O)CC2)c(C#N)c2c1COC(C)(C)C2 do in these assays?
hgDAF-12 ag: inactive; SMARCA2 act: inactive; hcDAF12 agonist: inactive; ssDAF12 agonist: inactive; DAX1 inh-1: inactive; DAX1 inh-2: inactive

How did COc1cc(C(=S)N2CCCC2)ccc1O do in these assays?
hgDAF-12 ag: inactive; SMARCA2 act: inactive; hcDAF12 agonist: inactive; ssDAF12 agonist: inactive; DAX1 inh-1: inactive; DAX1 inh-2: inactive

Results for COC(=O)C1(Cc2cc(-c3ccc(OC)cc3OC)no2)CCN(C(=O)OC(C)(C)C)CC1 ?
hgDAF-12 ag: inactive; SMARCA2 act: inactive; hcDAF12 agonist: inactive; ssDAF12 agonist: inactive; DAX1 inh-1: inactive; DAX1 inh-2: inactive

How did c1ccc2sc(Nc3nc4cc5c(cc4s3)OCO5)nc2c1 do in these assays?
hgDAF-12 ag: 18; SMARCA2 act: inactive; hcDAF12 agonist: 7.4; ssDAF12 agonist: 2.3; DAX1 inh-1: inactive; DAX1 inh-2: 5.4; DAX1 conf: 12; SF1 AF2mut Luc: 7.8; LXR ag: inactive; hcDAF12 conf: 8.2; hgDAF12 conf: 17; LXR ag 2: inactive

Results for COc1ccc2nc(NC(=O)C3COc4ccccc4O3)sc2c1 (stereo unspecified) ?
hgDAF-12 ag: 18.7; SMARCA2 act: inactive; hcDAF12 agonist: 6.4; ssDAF12 agonist: inactive; DAX1 inh-1: inactive; DAX1 inh-2: 5.6; DAX1 conf: 12.3; SF1 AF2mut Luc: 7.6; hgDAF12 conf: 11.5; LXR ag 2: inactive

How did CCN=C1NN=C(c2c[nH]c3ccccc23)CS1 do in these assays?
hgDAF-12 ag: 15; SMARCA2 act: inactive; hcDAF12 agonist: 11; ssDAF12 agonist: 3.7; DAX1 inh-1: inactive; DAX1 inh-2: 4.9; DAX1 conf: 12; SF1 AF2mut Luc: 5.8; LXR ag: inactive; hcDAF12 conf: 12; hgDAF12 conf: 20; LXR ag 2: inactive

How did CC(C)C(CCNC1CCN(C)CC1)c1ccc(Cl)cc1 (stereo unspecified) do in these assays?
hgDAF-12 ag: inactive; SMARCA2 act: inactive; hcDAF12 agonist: inactive; ssDAF12 agonist: inactive; DAX1 inh-1: inactive; DAX1 inh-2: inactive

Results for Cc1cccc(OCC2=N/C(=C\N(C)C)C(=O)O2)c1 ?
hgDAF-12 ag: inactive; SMARCA2 act: inactive; hcDAF12 agonist: inactive; ssDAF12 agonist: inactive; DAX1 inh-1: inactive; DAX1 inh-2: inactive

How did C(=N\Nc1nc2ccccc2s1)/c1ccc2c(c1)OCO2 do in these assays?
hgDAF-12 ag: 17; SMARCA2 act: inactive; hcDAF12 agonist: 17; ssDAF12 agonist: 4.5; DAX1 inh-1: inactive; DAX1 inh-2: 8.2; DAX1 conf: 19; SF1 AF2mut Luc: 12; LXR ag: inactive; hcDAF12 conf: 9.6; hgDAF12 conf: 24; LXR ag 2: inactive

Results for Cc1ccccc1NC(=S)NNC(=O)c1ccoc1C ?
hgDAF-12 ag: inactive; SMARCA2 act: inactive; hcDAF12 agonist: inactive; ssDAF12 agonist: inactive; DAX1 inh-1: inactive; DAX1 inh-2: inactive

How did Oc1ccccc1-c1cc(-c2ccccc2)no1 do in these assays?
hgDAF-12 ag: 14.5; SMARCA2 act: inactive; hcDAF12 agonist: 22.5; ssDAF12 agonist: 4.8; DAX1 inh-1: inactive; DAX1 inh-2: 6.2; DAX1 conf: 19.8; SF1 AF2mut Luc: 13.8; LXR ag: inactive; hcDAF12 conf: 18.6

Results for CCCCOc1ccc(-c2cnc3ccccc3n2)cc1 ?
hgDAF-12 ag: 22.9; SMARCA2 act: inactive; hcDAF12 agonist: 9.0; ssDAF12 agonist: inactive; DAX1 inh-1: inactive; DAX1 inh-2: 6.8; DAX1 conf: 14.2; SF1 AF2mut Luc: 3.5; LXR ag: inactive; hcDAF12 conf: 6.4; hgDAF12 conf: 12.5; LXR ag 2: inactive

What do the screens show for `CC(C)c1ccc(C(=O)NC2=NCCS2)cc1`?
hgDAF-12 ag: 17.9; SMARCA2 act: inactive; hcDAF12 agonist: inactive; ssDAF12 agonist: inactive; DAX1 inh-1: inactive; DAX1 inh-2: 5.5; DAX1 conf: 18.7; SF1 AF2mut Luc: 7.0; hgDAF12 conf: 13.6; LXR ag 2: inactive
